Measured values reported in PubChem BioAssay AID652105 (National Center for Advancing Translational Sciences (NCATS), 2013).
About 4,100 (1.2%) of roughly 330,000 compounds were called active. Inconclusive results (about 2%) are left out. Many of the other results were omitted from the sample, so actives are more common in it than they were. A number with no mark means an inactive call. How the source made its calls: active means max response of -50% or lower; inconclusive means between -30% and -50%; inactive means -30% or higher.

target: Phosphatidylinositol 5-phosphate 4-kinase type-2 alpha (Homo sapiens) (UniProt P48426); assay: qHTS for Inhibitors of phosphatidylinositol 5-phosphate 4-kinase (PI5P4K); settings: PI5P4Kalpha enzyme, ADP-Glo luminescence, 60 min; active compounds read low; further: value at the top dose of about 77 µM
Sequence (P48426 whole entry, looked up): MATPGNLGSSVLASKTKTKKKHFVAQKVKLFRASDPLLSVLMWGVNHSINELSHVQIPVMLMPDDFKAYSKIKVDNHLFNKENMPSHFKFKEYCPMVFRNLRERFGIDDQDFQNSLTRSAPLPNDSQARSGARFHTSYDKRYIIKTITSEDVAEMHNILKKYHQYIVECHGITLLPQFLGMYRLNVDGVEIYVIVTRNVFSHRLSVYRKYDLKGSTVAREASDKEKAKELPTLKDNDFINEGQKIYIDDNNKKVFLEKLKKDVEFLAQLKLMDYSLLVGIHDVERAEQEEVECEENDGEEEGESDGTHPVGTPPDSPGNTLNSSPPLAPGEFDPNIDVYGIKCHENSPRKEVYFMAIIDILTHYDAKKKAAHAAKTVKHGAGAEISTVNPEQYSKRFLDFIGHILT
Procedure, shortened: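 Quantitative HTS of the MLSMR library against PI5P4Kalpha with substrate. ATP added last at 5 microM final; room temperature, 60 minutes. Remaining ATP depleted, ADP converted and read as luminescence.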
On the % scale 0 is the no-effect control and ±100 the full control effect.

Compound | max response
CC1(C(=O)NS(=O)(=O)Cc2cccc(Cl)c2)CCN1C(=O)Cc1ccccc1 (configuration not stated) | 1.29%
CCCNC(=O)C1(C)CCN(Cc2ccc(Cl)c(Cl)c2)C1 (configuration not stated) | 6.81%
CC(C)Oc1cc(F)ccc1-c1cc(C(=O)Nc2cccc(Cl)c2)[nH]n1 | 0.377%
COc1ccc(-c2ccc(C(=O)NCCN3CCOCC3)c3occc23)c(C)c1 | 2.58%
CCOc1ccc2nc(N(CCN(C)C)C(=O)c3ccc4ccccc4c3)sc2c1 | -3.3%
CN(C)C(=O)c1cccc(-c2cnc3c(NC=O)cc(-c4ccc(F)cc4)cn23)c1 | -50.2% (active)
CC(C)CNC(=O)C1(C)CCCN1C(=O)CSc1ccccc1 (configuration not stated) | -2.54%
CN(C)C(=O)c1cccc(-c2cnc3sc(NCc4ccc5c(c4)OCO5)nn23)c1 | -16.9%
CCOc1cccc(/C=N/NC(=S)NCCN2CCOCC2)c1O | -0.183%
COc1ccc(S(=O)(=O)N(C)C[C@H]2OCc3cnnn3CCCC(=O)N([C@H](C)CO)C[C@H]2C)cc1 | 3.6%
CC(C)(C)S(=O)N1Cc2cc(C(=O)NCCCN3CCOCC3)nc(-c3cccc(-c4cc5ccccc5o4)c3)c2[C@H]1CCO (some centres not stated) | 0.439%
CC1(Cc2ccccc2C#N)C(=O)Nc2ccc(-c3ccc4[nH]ccc4c3)cc21 (configuration not stated) | -19.1%
CC(C)C1Cc2[nH][nH]c(=O)c2C(c2ccc(Cl)cc2)O1 (configuration not stated) | -8.68%
CCc1c(C)nc2cc(-c3cccs3)[nH]n2c1=O | -0.23%
CC1(OC(=O)C2CCCC2)C(=O)C=C2C=C(c3ccc(C#N)cc3)OC=C2C1=O (configuration not stated) | -76.4% (active)
CC(C)Nc1nnc(SCC(=O)c2c[nH]c3ccccc23)s1 | -3.57%

Compound | max response
Fc1ccc(COc2cccc(-c3n[nH]c(=S)o3)c2)cc1 | -51.9% (active)
Cc1ccc([C@H]2N[C@]3(CCCN(CC4CCCCC4)C3=O)[C@H]3C(=O)N(Cc4ccccc4)C(=O)[C@@H]23)cc1 | -7.84%
O=S1(=O)CC(N2CCN(Cc3ccccc3F)CC2)CN1Cc1cn(Cc2cccc(C(F)(F)F)c2)nn1 (configuration not stated) | 4.9%
Cc1nn(CC(=O)Nc2ccc3c(c2)OCO3)c(C)c1[N+](=O)[O-] | 1.6%
C[C@@H]1CN([C@H](C)CO)C(=O)CCCn2cc(nn2)CO[C@H]1CN(C)S(C)(=O)=O | 6.16%
Cc1ccc(C)c(C(O)c2ncc(-c3cccc4ccccc34)[nH]2)c1 (configuration not stated) | -1.21%
CCOC1=C2[C@@H](CN(S(=O)(=O)c3ccc(C)cc3)[C@H]2c2ccccc2F)[C@H]2C(=O)N(Cc3ccccc3)C(=O)[C@H]2C1 | -0.38%
O=C(O)c1ccc2c(=O)n3c(nc2c1)/C(=C/c1ccc(OC(F)F)cc1OC(F)F)CC3 | -50.1% (active)
CC(C)c1cccc(-c2csc(C(O)c3ccccc3)n2)c1 (configuration not stated) | 28.3%
O=C(O)c1ccccc1N=N/C(=N/Nc1cc(S(=O)(=O)O)ccc1O)c1ccccc1 | -101% (active)
COC(=O)c1ccc2nc(-c3ccc(OC)c(OC)c3)c(Cc3ccccc3)n2c1 | -1.07%
CCc1c(C)[nH]c(=S)c(C#N)c1C | -67.1% (active)
COc1cc(CN2CC(C)CC(C)C2)cc([N+](=O)[O-])c1O (configuration not stated) | 0.224%
CCCC(=O)N1CCC1(C)C(=O)NCc1ccc(C(C)C)cc1 (configuration not stated) | -1.03%
COc1cccc(NC(=O)CN(C)C(=O)c2cc(Cl)nc3ccccc23)c1 | 0.592%
CCCCCCCCN1C(=O)[C@H](CC(=O)NCc2cccc3ccccc23)C[C@@]2(C(=O)OC)CCCCC=C12 | 22.3%
